Experimental data reported in PubChem BioAssay (NCI).
Values joined by “and” are separate entries in the source; they are usually repeats but may differ in a detail not shown here. Equal entries are not always repeated. Compounds without any hit were thinned out: in the full panel of roughly 79,000, 15% have a hit. Some compounds were tested as several samples or in several runs, with calls that do not always agree. Active and inactive are the calls of the source. Rule as the data show it: active = growth inhibition above about 70%; inactive = the rest.

How the values were obtained:
[1] = NCI Yeast Anticancer Drug Screen. Data for the rad50 strain (AID 155);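 also: 0% = growth of vehicle-only cultures of the same strain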; settings: S. cerevisiae rad50 strain growth inhibition, stronger effect = higher value
Outline: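 Relative growth inhibition (compound vs vehicle) was measured in yeast with a defined repair-gene alteration.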

[2] = NCI Yeast Anticancer Drug Screen. Data for the mec2-1 strain (AID 157); settings: S. cerevisiae mec2-1 strain, stronger effect = higher value
Outline: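 Strain: mec2-1 (DNA repair/cell cycle alteration). Compound exposure, then growth measured; inhibition expressed relative to vehicle.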

[3] = NCI Yeast Anticancer Drug Screen. Data for the sgs1 mgt1 strain (AID 161);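 also: 0% = growth of cultures given vehicle only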; settings: S. cerevisiae sgs1 mgt1 strain, stronger effect = higher value
Outline: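 Test agents were incubated with a DNA-repair-mutant yeast strain. Growth was then read and compared against vehicle-treated controls.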

[4] = NCI Yeast Anticancer Drug Screen. Data for the cln2 rad14 strain (AID 165);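 also: 0% = growth equal to vehicle treated cultures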; settings: S. cerevisiae cln2 rad14 strain, stronger effect = higher value
Outline: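 Compounds are applied to the cln2 rad14 yeast strain, and growth is then compared with that of vehicle-treated cultures to give inhibition.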

[5] = NCI Yeast Anticancer Drug Screen. Data for the bub3 strain (AID 167); settings: S. cerevisiae bub3 mutant strain, stronger effect = higher value
Outline: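 Screening used yeast with an engineered genetic alteration affecting cell cycle control. Compound-exposed cultures were compared with vehicle cultures, and reduced growth was taken as inhibition.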

[6] = NCI Yeast Anticancer Drug Screen. Data for the mlh1 rad18 strain (AID 175); settings: S. cerevisiae mlh1 rad18 strain growth inhibition, stronger effect = higher value
Outline: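 Read-out is yeast growth inhibition, calculated against vehicle-only controls. The compound was applied to a strain engineered with DNA damage repair alterations.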

[7] = at 5.0 µM (retest, dose inferred, filed as 0.5)
[8] = at 50.0 µM (retest, dose inferred, filed as 5.0)

Row | SMILES | growth inhibition [1, 7] | growth inhibition [1, 8] | growth inhibition ([1]; at 50.0 µM) | growth inhibition [2, 7] | growth inhibition [2, 8] | growth inhibition ([2]; at 50.0 µM) | growth inhibition [3, 7] | growth inhibition [3, 8] | growth inhibition ([3]; at 50.0 µM) | growth inhibition [4, 7] | growth inhibition [4, 8] | growth inhibition ([4]; at 50.0 µM) | growth inhibition [5, 7] | growth inhibition [5, 8] | growth inhibition ([5]; at 50.0 µM) | growth inhibition [6, 7] | growth inhibition [6, 8] | growth inhibition ([6]; at 50.0 µM)
1 | CC(c1ccccc1)c1ccc(O)cc1 (stereo not given) | 0% (inactive) | 73% (active) | 46.9% (inactive) and 86.5% (active) | -3% (inactive) | 57% (inactive) | 33.2% (inactive) and 81% (active) | -1% (inactive) | 49% (inactive) | 6.55% (inactive) and 85.7% (active) | 0% (inactive) | 56% (inactive) | 24.6% (inactive) and 65.2% (inactive) | -9% (inactive) | 51% (inactive) | 40.4% (inactive) and 66.4% (inactive) | 0% (inactive) | 90% (active) | 53.2% (inactive) and 92.3% (active)
2 | O=C(CC1=Nc2nnc(CCCCCCCc3nnc4n3C(=O)C(CC(=O)c3ccc5ccccc5c3)=N4)n2C1=O)c1ccc2ccccc2c1 | 1% (inactive) | 85% (active) | 17.9% (inactive) | 1% (inactive) | 92% (active) | 9.85% (inactive) | -2% (inactive) | 93% (active) | 18.4% (inactive) | 6% (inactive) | 85% (active) | 82.1% (active) | 6% (inactive) | 88% (active) | 1.75% (inactive) | 3% (inactive) | 37% (inactive) | 26.9% (inactive)
3 | CC(=O)Nc1c(Cl)c(Cl)c2c(c1Cl)Cc1cc(Cl)ccc1-2 | 99% (active) | 99% (active) | 98.2% (active) | 99% (active) | 99% (active) | 98% (active) | 99% (active) | 49% (inactive) | 96.1% (active) | 97% (active) | 99% (active) | 95.5% (active) | 99% (active) | 99% (active) | 98.3% (active) | 99% (active) | 99% (active) | 98.5% (active)
4 | c1ccc(C(c2ccccc2)n2ccnc2)cc1 | -95% (inactive) | -13% (inactive) | 76.2% (active) | -11% (inactive) | 18% (inactive) | 60% (inactive) | -23% (inactive) | 37% (inactive) | 43.5% (inactive) | -27% (inactive) | -21% (inactive) | 66.6% (inactive) | -57% (inactive) | 2% (inactive) | 59.4% (inactive) | -72% (inactive) | 1% (inactive) | 80.7% (active)
5 | NC(=O)SCC(=O)NNc1ccccc1 | 16% (inactive) | 54% (inactive) | 48.1% (inactive) and 88.1% (active) | 1% (inactive) | 40% (inactive) | 13.3% (inactive) and 39.9% (inactive) | 5% (inactive) | 41% (inactive) | 87.8% (active) | 11% (inactive) | 60% (inactive) | 82.2% (active) | 13% (inactive) | 88% (active) | 86% (active) | 14% (inactive) | 81% (active) | 51.5% (inactive) and 88.9% (active)
6 | O=[N+]([O-])c1ccc(SSc2ccc([N+](=O)[O-])cc2)cc1 | 35% (inactive) and 88% (active) | 98% (active) | 98.2% (active) and 65.7% (inactive) | 70% (active) and 99% (active) | 99% (active) | 98.9% (active) and 38.1% (inactive) | 91% (active) and 87% (active) | 99% (active) and 98% (active) | 99% (active) and 68.8% (inactive) | 27% (inactive) and 65% (inactive) | 97% (active) | 93.7% (active) and -34.6% (inactive) | 58% (inactive) and 98% (active) | 99% (active) | 98.5% (active) and 49.2% (inactive) | 70% (active) and 87% (active) | 98% (active) | 98.3% (active) and 69.6% (inactive)
7 | CC(C)(Cc1nocc1C(C)(C)CC#N)c1cc(CC(C)(C)C2(C)OCCO2)no1 | -4% (inactive) | 0% (inactive) | -9.6% (inactive) | 0% (inactive) | -1% (inactive) | 9.45% (inactive) | -8% (inactive) | 1% (inactive) | -7.8% (inactive) | 2% (inactive) | -6% (inactive) | 25.3% (inactive) | -7% (inactive) | -6% (inactive) | -47.8% (inactive) | -3% (inactive) | -4% (inactive) | -9.8% (inactive)
8 | CC[N](CC)[Ge]([CH2]C)[CH2]C.C[CH2][Ge]([CH2]C)[CH2]C | 40% (inactive) | 99% (active) | 87% (active) | 19% (inactive) | 100% (active) | 90.3% (active) | 32% (inactive) | 99% (active) | 90% (active) | 54% (inactive) | 98% (active) | 92.5% (active) | 24% (inactive) | 99% (active) | 90% (active) | 37% (inactive) | 99% (active) | 92.3% (active)
9 | O=C1CCC(c2ccccc2)(C2(c3ccccc3)CCC(=O)O2)O1 (stereo not given) | 1% (inactive) | 7% (inactive) | 17.4% (inactive) and 59.5% (inactive) | -4% (inactive) | 4% (inactive) | 4.8% (inactive) and 50.9% (inactive) | 3% (inactive) | 57% (inactive) | 12.4% (inactive) and 70.5% (active) | 4% (inactive) | 52% (inactive) | 4.35% (inactive) and 13.1% (inactive) | 2% (inactive) | 21% (inactive) | 13.8% (inactive) and 10.7% (inactive) | 4% (inactive) | 47% (inactive) | -0.2% (inactive) and 63.1% (inactive)
10 | COc1ccc(C2c3cc4c(cc3OC(NNC(N)=O)C2C)OCO4)cc1 (stereo not given) | -1% (inactive) | 96% (active) | 84.5% (active) | -36% (inactive) | 96% (active) | 80.4% (active) | -38% (inactive) | 96% (active) | 87.8% (active) | -4% (inactive) | 95% (active) | 76% (active) | -34% (inactive) | 99% (active) | 85.8% (active) | 6% (inactive) | 97% (active) | 85.8% (active)
11 | OCC(O)C(O)C(O)C(/C=N/Nc1ccccc1)=N/Nc1ccccc1 (stereo not given) | 2% (inactive) | -13% (inactive) | 40.5% (inactive) and 21.7% (inactive) and 50.6% (inactive) | -2% (inactive) | -34% (inactive) | -5.35% (inactive) and -4.3% (inactive) and 15.8% (inactive) | 2% (inactive) | -9% (inactive) | 55.5% (inactive) and 27.6% (inactive) and 33% (inactive) | 5% (inactive) | -12% (inactive) | 5.55% (inactive) and -6.8% (inactive) and -39.8% (inactive) | 5% (inactive) | 8% (inactive) | -12.9% (inactive) and -5.05% (inactive) and -1.05% (inactive) | 20% (inactive) | 0% (inactive) | 24.9% (inactive) and 21.1% (inactive) and 48.2% (inactive)
12 | Nc1ccc([N+](=O)[O-])c(S(=O)(=O)O)c1 | -160% (inactive) | -143% (inactive) | 60.8% (inactive) and -0.9% (inactive) | -46% (inactive) | -47% (inactive) | 28.6% (inactive) and -3.55% (inactive) | -60% (inactive) | -54% (inactive) | 46% (inactive) and 3.45% (inactive) | -56% (inactive) | -53% (inactive) | 40.2% (inactive) and -6.5% (inactive) | -71% (inactive) | -57% (inactive) | 78.8% (active) and -31.6% (inactive) | -139% (inactive) | -104% (inactive) | 64.6% (inactive) and 6.45% (inactive)
13 | C=CC(=O)O | -2% (inactive) | -1% (inactive) | 9.85% (inactive) and 32.4% (inactive) | -1% (inactive) | 0% (inactive) | 21.9% (inactive) and -20.6% (inactive) | -1% (inactive) | 2% (inactive) | -3.35% (inactive) and 18.4% (inactive) | 0% (inactive) | 1% (inactive) | 20.8% (inactive) and 9.55% (inactive) | 1% (inactive) | 3% (inactive) | 47% (inactive) and 30.1% (inactive) | 1% (inactive) | -1% (inactive) | 47.5% (inactive) and 39% (inactive)
14 | C=CCN(CC=C)C(CC(=O)C(C)(C)C)=NCC | 0% (inactive) | -6% (inactive) | -14.9% (inactive) | -7% (inactive) | 6% (inactive) | -7.85% (inactive) | 0% (inactive) | -6% (inactive) | -5.85% (inactive) | 1% (inactive) | 1% (inactive) | 36% (inactive) | -3% (inactive) | 3% (inactive) | -3.75% (inactive) | -11% (inactive) | 1% (inactive) | -22.6% (inactive)
15 | CCCCCCCCCCCCOS(=O)(=O)O | -6% (inactive) | 29% (inactive) | -13.1% (inactive) and 99% (active) and 25.1% (inactive) | -12% (inactive) | 2% (inactive) | -36.6% (inactive) and 98.2% (active) and 32.4% (inactive) | -5% (inactive) | 28% (inactive) | 6.3% (inactive) and 97% (active) and 36.8% (inactive) | 0% (inactive) | 36% (inactive) | 1% (inactive) and 98.4% (active) and 7.2% (inactive) | -17% (inactive) | -20% (inactive) | -29.6% (inactive) and 97% (active) and 23.4% (inactive) | -17% (inactive) | 29% (inactive) | -2.05% (inactive) and 98.2% (active) and 55.9% (inactive)
